Experimental data taken from PubChem BioAssay (NCATS).
Inconclusive results are not listed. Active and inactive are the calls of the source. Calls come from the whole dose curve; as a rule, active = well fitted inhibition curve with a large enough effect; inconclusive = small, poorly fitted or top-dose-only effect; inactive = flat fitted curve, though single readings scatter.

Key:
CRL-7250 = normal cell line; assay: Cytotoxic Profiling of Annotated Libraries Using Quantitative High-Throughput Screening (AID 1296008); conditions: Five cell lines viability, CellTiter-Glo ATP luminescence, 48-72 h; max response: active compounds read low; for max response: % is set by controls: 0 for no effect and ±100 for the full control effect
Summary of the method: (§1)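 Cytotoxicity was measured as CellTiter-Glo ATP luminescence, read after 10 min at room temperature. Compound treatment of the cells lasted 48 or 72 hr at 37 degrees Celsius in a qHTS format.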

HEK293 = assay: as above; conditions: Five cell lines viability, CellTiter-Glo ATP luminescence, 48-72 h; max response: active compounds read low
Summary of the method: as §1

HaCat = assay: as above; conditions: Five cell lines viability, CellTiter-Glo ATP luminescence, 48-72 h; max response: active compounds read low
Summary of the method: as §1

KB-3-1 = assay: as above; conditions: Five cell lines viability, CellTiter-Glo ATP luminescence, 48-72 h; max response: active compounds read low
Summary of the method: as §1

NIH3T3 = assay: as above; conditions: Five cell lines viability, CellTiter-Glo ATP luminescence, 48-72 h; max response: active compounds read low
Summary of the method: as §1

HEK293T = assay: qHTS assay to identify novel small-molecules to repurpose for Merkel cell carcinoma treatment (AID 1296009); conditions: MCC and control cell lines, CellTiter-Glo viability, 72 h; series mostly up to 44.8 µM
Summary of the method: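 After compound transfer in DMSO, plates were kept 72 hr at 37 degree celsius. Luminescent ATP signal from CellTiter-Glo served as viability measure, normalized against DMSO and no-cell controls.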
Note: nearly all actives have a fitted effect of over 60% in size.

CC(C)CC(=O)OC[C@H]1O[C@@](COC(=O)CC(C)C)(O[C@H]2O[C@H](CO)[C@@H](O)[C@H](O)[C@H]2OC(=O)CC(C)C)[C@@H](OC(=O)CC(C)C)[C@@H]1O
inactive: outcome (CRL-7250) | outcome (HEK293) | max response (HaCat) -5.25% | max response (KB-3-1) 6.03% | max response (NIH3T3) 0.671% | Potency (HEK293T)

CC(C)[C@@H](C)/C=C/[C@@H](C)[C@H]1CC[C@H]2C3=CC=C4C[C@@H](O)CC[C@]4(C)[C@H]3CC[C@]12C
inactive: max response (CRL-7250) -9.59% | outcome (HEK293) | max response (HaCat) -1.06% | outcome (KB-3-1) | max response (NIH3T3) -4.11% | Potency (HEK293T)

O=C(O)c1cc(O)c2cccc(O)c2c1O[C@@H]1O[C@H](CO)[C@@H](O)[C@H](O)[C@H]1O
inactive: max response (CRL-7250) -1.91% | outcome (HEK293) | max response (HaCat) 2.74% | max response (KB-3-1) 4.95% | outcome (NIH3T3) | Potency (HEK293T)

C=C1CC[C@@H]2[C@](C)(CC[C@H](O)[C@@]2(C)CCC=C(C)C)[C@@H]1Cc1c[nH]c2ccccc12
inactive: max response (CRL-7250) -8.3% | outcome (HEK293) | max response (HaCat) -2.84% | max response (KB-3-1) 1.09% | outcome (NIH3T3) | Potency (HEK293T)

CC(/C=C/C1(O)C(C)CC(O)CC1(C)C)OC1OC(CO)C(O)C(O)C1O (stereo not drawn)
inactive: max response (CRL-7250) 1.42% | outcome (HEK293) | max response (HaCat) -9.66% | outcome (KB-3-1) | outcome (NIH3T3) | Potency (HEK293T)

O=C(O)c1cnn(-c2nc3cc(OC(F)(F)F)c(Cl)cc3[nH]2)c1
inactive: max response (CRL-7250) -25.2% | outcome (HEK293) | max response (HaCat) 3.71% | max response (KB-3-1) 4.77% | outcome (NIH3T3) | Potency (HEK293T)

C/C(=C\CO)CC/C=C(\C)C(=O)O[C@H]1[C@H](OC2OC=C(C(=O)O)C3CCC(C)(O)C23)O[C@H](CO)[C@@H](O)[C@@H]1O (stereo partly drawn)
inactive: max response (CRL-7250) -10.5% | outcome (HEK293) | max response (HaCat) 1.01% | outcome (KB-3-1) | max response (NIH3T3) 0.631% | Potency (HEK293T)

COC(=O)CC1(O)C(=O)Nc2ccccc21 (stereo not drawn)
inactive: max response (CRL-7250) 3.09% | outcome (HEK293) | max response (HaCat) -5.67% | outcome (KB-3-1) | max response (NIH3T3) 2.12% | Potency (HEK293T)

C=C(C)[C@@H](C)[C@H]1O[C@]23C[C@]4(CO2)C(CCC2[C@@]5(C)CC[C@H](O[C@@H]6OC[C@H](O)[C@H](O[C@@H]7O[C@H](CO)[C@@H](O)[C@H](O)[C@H]7O)[C@H]6O[C@@H]6O[C@@H](CO)[C@H](O)[C@H]6O)C(C)(C)C5CC[C@]24C)C3[C@@](C)(O)[C@@H]1OC(C)=O (stereo partly drawn)
inactive: outcome (CRL-7250) | outcome (HEK293) | max response (HaCat) -4.68% | max response (KB-3-1) -3.84% | outcome (NIH3T3) | outcome (HEK293T) inactive [at 9.27 µM]

COc1cc(CC(COC2OC(CO)C(O)C(O)C2O)c2cc(/C=C/CO)cc(OC)c2O)ccc1O (stereo not drawn)
inactive: outcome (CRL-7250) | outcome (HEK293) | max response (HaCat) 1.49% | max response (KB-3-1) 1.74% | outcome (NIH3T3) | Potency (HEK293T)

CC1(C)O[C@@]2(C)CC[C@@H]1C[C@@H]2OC1OC(CO)C(O)C(O)C1O (stereo partly drawn)
inactive: outcome (CRL-7250) | outcome (HEK293) | max response (HaCat) -5.55% | outcome (KB-3-1) | max response (NIH3T3) -8.31% | Potency (HEK293T)

CCn1cc(C2=NOC(C(=O)Nc3c(C)n(C)n(-c4ccccc4)c3=O)C2)c(C)n1 (stereo not drawn)
inactive: max response (CRL-7250) 1.73% | outcome (HEK293) | max response (HaCat) -4.53% | outcome (KB-3-1) | max response (NIH3T3) 2.09% | Potency (HEK293T)

CC(C)=CCCC1(C)Oc2cc3c(c4c2C2C(O4)C(C)(O)CCC21)CN(C(CCC(=O)O)C(=O)O)C3=O (stereo not drawn)
inactive: outcome (CRL-7250) | outcome (HEK293) | max response (HaCat) -6.38% | outcome (KB-3-1) | outcome (NIH3T3) | Potency (HEK293T)

CC(C)=CCC[C@](C)(O[C@@H]1O[C@H](CO[C@@H]2OC[C@@H](O)[C@H](O)[C@H]2O)[C@@H](O)[C@H](O)[C@H]1O)[C@H]1CC[C@]2(C)[C@@H]1[C@H](O)C[C@@H]1[C@@]3(C)CC[C@H](O[C@@H]4O[C@H](CO)[C@@H](O)[C@H](O)[C@H]4O[C@@H]4O[C@H](CO)[C@@H](O)[C@H](O)[C@H]4O)C(C)(C)[C@@H]3CC[C@]12C
inactive: outcome (CRL-7250) | outcome (HEK293) | max response (HaCat) -10.6% | outcome (KB-3-1) | outcome (NIH3T3) | Potency (HEK293T)

C[C@@H](OC(=O)/C=C/c1ccc(O)cc1)C1=C[C@]2(C=C[C@@H]3C(C(=O)O)=CO[C@@H](O[C@@H]4O[C@H](CO[C@@H]5O[C@H](CO)[C@@H](O)[C@H](O)[C@H]5O)[C@@H](O)[C@H](O)[C@H]4O)[C@@H]32)OC1=O
inactive: max response (CRL-7250) 1.07% | outcome (HEK293) | max response (HaCat) 4.46% | max response (KB-3-1) 4.2% | max response (NIH3T3) 2.02% | Potency (HEK293T)

C[C@@H]1C[C@H](O)/C=C/[C@H](O)[C@@H](O)CC(=O)O1
inactive: max response (CRL-7250) 2.61% | outcome (HEK293) | max response (HaCat) 3.57% | outcome (KB-3-1) | outcome (NIH3T3) | Potency (HEK293T)

CC(C)(C)NCC(O)COc1cccc2c1CCCC2=O (stereo not drawn)
inactive: outcome (CRL-7250) | outcome (HEK293) | max response (HaCat) -7.74% | outcome (KB-3-1) | outcome (NIH3T3) | Potency (HEK293T)

COc1c(C)c(OCC=C(C)C)cc2c1C(=O)NC2=O
inactive: max response (CRL-7250) -3.35% | outcome (HEK293) | max response (HaCat) -14.7% | outcome (KB-3-1) | max response (NIH3T3) -1.16% | Potency (HEK293T)
